# Hits are enriched below; roughly 7% of the tested compounds scored in any of these assays.
# D3 ag: agonists of human D3 dopamine receptor; 410,000 compounds, 0.58% hits; D3R DiscoveRx beta-arrestin cells, luminescence, 90 min; max activation, %; in the data active = max activation above about 30%
# Target sequence (P35462 whole entry, looked up): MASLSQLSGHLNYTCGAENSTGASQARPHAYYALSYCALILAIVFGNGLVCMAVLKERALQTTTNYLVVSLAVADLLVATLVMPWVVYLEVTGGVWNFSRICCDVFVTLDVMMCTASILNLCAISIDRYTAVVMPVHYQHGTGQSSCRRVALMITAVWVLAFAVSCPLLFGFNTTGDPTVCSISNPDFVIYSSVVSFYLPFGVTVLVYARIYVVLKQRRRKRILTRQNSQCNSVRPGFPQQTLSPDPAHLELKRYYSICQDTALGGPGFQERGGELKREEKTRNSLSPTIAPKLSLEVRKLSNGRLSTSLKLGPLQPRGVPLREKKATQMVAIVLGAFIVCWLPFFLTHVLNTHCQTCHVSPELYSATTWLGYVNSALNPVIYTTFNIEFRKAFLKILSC
#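 Cells at 1500/well, incubated overnight, then treated with pinned compounds (dopamine as control) for 90 min at 37 degrees C. DiscoveRx reagent added for 30 - 60 minutes at room temperature; luminescence read.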
# ATXN2 expr inh: inhibitors of ATXN2 expression; Potency, µM (doses to about 57 µM), actives largely listed as inhibitors; 360,000 compounds, 0.72% hits; AID 1745845; HEK-293 ATXN2-luciferase reporter, luminescence, 24 h; note: nearly all actives have a fitted effect of over 55% in size
#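 ATXN2-luciferase reporter cells (luciferase flanked by upstream and downstream ATXN2 gene portions) were treated 24 h at 37 °C with compounds at up to 57 uM. SteadyGlo luminescence gave expression; GF-AFC fluorescence gave viability.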
# D3 antag: D3 dopamine receptor (human) antagonism; D3R cells, DiscoveRx beta-arrestin luminescence, antagonist mode; hits give low values; 360,000 compounds, 2.5% hits; P35462; AID 652054; max response, negative = inhibition, %; in the data active = max response below about -50%; inconclusive = no clear call, values can overlap the other calls
#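 Cells plated overnight at 1500 cells/well, then exposed to library compounds with dopamine controls for 90 minutes at 37 degrees C. DiscoveRx reagent added for 30–60 minutes at room temperature; luminescence read, quantitative HTS format.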
# Integrin act MD: activators of alpha7 integrin expression for muscular dystrophy | 350,000 compounds, 0.064% hits | alpha7betagal myoblasts, beta-gal FDG fluorescence, 48 h | Potency, µM (titrated, usually from 38.3 µM), usual class: activators | AID 624291; note: nearly all actives have a fitted effect of over 60% in size
#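 Alpha7betagal+/- myoblasts (passage 13) were plated 16-24 hr, then exposed to compounds (1:260 dilution of DMSO stock) for 48 hours at 37C. After MPER lysis, β-galactosidase reporter activity was read as FDG fluorescence (ex 480/em 540) after 30 minutes.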
# ATXN viability: reduces viability in counter-screen for ATXN expression inhibitors; S2 cells (HEK-293 line with an ATXN2-luciferase reporter) viability, CellTiter-Fluor protease fluorescence, 24 h; Potency, µM (doses to about 56.7 µM), actives largely listed as cytotoxic; 400,000 compounds, 0.49% hits; note: nearly all actives have a fitted effect of over 40% in size
# IL1B secr inh: inhibitors of inflammasome signaling (IL-1 beta secretion) | THP-1 LPS/ATP IL-1B secretion, AlphaLISA, 16 h; hits give low values | activity change, % at 57.5 µM | 360,000 compounds, 4.7% hits | AID 743279; in the data active = activity change below about -50%; inconclusive = mostly about -30% to -49%
#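 Secreted IL-1B measured by AlphaLISA bead assay after 16 h compound exposure of THP-1 cells; compounds (final up to 57.5 uM) added 1 h before LPS (250 ng/mL) and ATP (1.25 mM) stimulation; lower signal means less secretion.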
# Numbers stand for hits; 0 = inactive; ? = inconclusive; - = not tested or not shown; ! = a repeat was not active; [ ] = dose if it differs, or a comment. Unless noted, calls come from the whole dose curve; as a rule, active = well fitted curve in the direction sought with a large enough effect; inconclusive = small, poorly fitted or top-dose-only effect, or another doubt; inactive = no such curve, though single readings can be large; an effect the other way counts as inactive or inconclusive.
SMILES,D3 ag,ATXN2 expr inh,D3 antag,Integrin act MD,ATXN viability,IL1B secr inh
O=c1c2ccccc2nc(/C=C/c2cccnc2)n1CCc1ccccc1,0,0,0,0,?,-71
O=C1C=C(c2cccs2)C[C@H](c2ccccc2)[C@H]1n1nnc([N+](=O)[O-])n1,0,0,0,0,?,-57
COc1ccc(CCNC(=O)c2cc(-c3cc(C)ccc3O)n[nH]2)cc1OC,0,0,0,10µM,0,?
Cc1cc(C)c2nc(N3C(=O)C(O)=C(C(=O)c4ccco4)C3c3ccco3)sc2c1 (centres undefined),31,0,0,0,0,0
CC1C(=O)N(Cc2cn(CCC3OCCCO3)nn2)CCS(=O)(=O)N1Cc1ccc(-c2cccc(N(C)C)c2)cc1 (centres undefined),0,0,0,0,0,0
CCCCN1C(=O)C(CC(=O)NC2CCCCC2)CC(C(=O)N2CCOCC2)=C1C (centres undefined),0,0,-53.5,-,?,0
O=C(Nc1ccccc1)c1ccc(-c2ccc([N+](=O)[O-])cc2)o1,0,0,0,0,0,-64
CC#C[C@]1(O)CC[C@H]2[C@@H]3CCC4=CC(=O)CCC4=C3[C@@H](c3ccc(N(C)C)cc3)C[C@@]21C,0,15µM!,0,-,0,0
O=C(Nc1cccc(OC(F)(F)F)c1)c1ccc(Br)o1,0,0,0,0[7.66 µM],0,0
CCOC(=O)[C@]12CCCC=C1N(Cc1ccco1)C(=O)[C@H](CC(=O)NCC13CC4CC(CC(C4)C1)C3)C2,0,0,0,-,?,-55.4
COc1ccc(Cc2nnc(NN)[nH]c2=O)cc1OC,0,0,0,0,0,0
Cc1ccccc1C(=O)N1CCN(c2ccc(NC(=O)c3ccc4c(c3)OCCO4)cc2)CC1,0,28.2µM,0,0,?,?
CC(C)(C)OC(=O)N1CCC(c2c(C(=O)N3CCOCC3)cnn2-c2cccc(F)c2)CC1,73.9,0,-,-,0,-
CCN(CC)CCCNC(=O)C1c2ccccc2C(=O)N(C)C1c1ccc(OC)cc1 (centres undefined),0,0,-52.0,0,0,0
CC(=O)Nc1ccc(S(=O)(=O)NNC(=O)c2cccc([N+](=O)[O-])c2)cc1,0,0,0,?,0,0
Cc1ccc(NS(=O)(=O)c2cc(C(=O)NCCSC3CCCCC3)ccc2C)cc1,0,?,0,0[7.66 µM],?,-57
CCc1ccccc1N(CC)C(=O)C1CCN(c2ncnc3c2nc2n3CCCCC2)CC1,0,-,0,0,?,0
Oc1cccc(/C=N/Nc2ccc(Cl)nn2)c1,0,0,0,0,0,0
CN(C)S(=O)(=O)c1cccc(NC(=O)CSc2ncnc3ccccc23)c1,65,0,0,0,0,-100
CCOC(=O)C1(C)CCN1C(=O)c1ccc(C(F)(F)F)cc1 (centres undefined),0,0,0,-,0,0
COc1ccc(C(=O)c2sc(NC(C)C)nc2N)cc1OC,0,0,0,0,0,-109
OCCC1CN(Cc2ccc(Oc3ncccn3)cc2)CCN1Cc1ccc(F)c(F)c1 (centres undefined),0,0,-72.3,0,?,0
CCOc1ccc(-c2nc(S(=O)(=O)c3ccccc3)c(NC)o2)cc1,0,0,0,0,0,0
CCc1cc(SC#N)cc(CC)c1NC(=O)CCl,0,?,0,0,?,-99.6
CC(C)(C)c1ccc(C(=O)CSc2n[nH]c(=O)[nH]c2=O)cc1,0,0,0,0,0,0
SMILES,D3 ag,ATXN2 expr inh,D3 antag,Integrin act MD,ATXN viability,IL1B secr inh
NS(=O)(=O)c1ccc2nc(NC(=O)C3CCCO3)sc2c1 (centres undefined),0,0,0,0,0,0
O=S(=O)(c1ccc(OCC(O)CN2CCN(c3ccc(F)cc3)CC2)cc1)N1CCOCC1 (centres undefined),0,0,0,0,0,0
Cc1ccccc1C=O,0,0,0,-,0,0
Cc1ccc(NC(=O)CN(C)C(=O)c2cccc(-n3cccc3)c2)cc1,0,0,0,0,0,0
COc1cc(NC(=O)CCNC(=O)N2CC(=O)Nc3ccccc32)cc(OC)c1OC,0,-,?,0,0,0
CCN1CCN(C(c2cccs2)C(C)NC(=O)c2ccccc2F)CC1 (centres undefined),0,0,0,0,0,0
CC1CCN(C(=O)c2[nH]cnc2C(=O)N[C@@H](C)C(=O)OCc2ccccc2)CC1,0,0,0,0,0,-70
CNC(=S)NC1CC2CCCC(C1)N2Cc1ccccc1OC (centres undefined),0,0,-62,0,0,0
C#CCOCCOCCOCCNc1nc(N2CCN(C(=O)CCCCCCCCCCNC(=O)[C@H]([C@@H](C)CC)n3cc(CCCCCN)nn3)CC2)nc(N2CCN(C(=O)CCCCCCCCCCNC(=O)[C@H](CCCCN)n3cc(CCCC(=O)O)nn3)CC2)n1,42,?,0,0,?,-88
Cc1ccc(Nc2nc(N)nc(CCl)n2)c(C)c1,0,?,0,?,-,-89
CC(C)(C)OC(=O)COc1cc(OCC(=O)OC(C)(C)C)c2c(=O)cc(-c3ccccc3)oc2c1,0,20µM,0,0,20µM,-67.4
CCOC(=O)c1ccc(S(=O)(=O)N2CCC(C(=O)N3CCN(c4ccccc4OC)CC3)CC2)cc1,0,0,0,?,?,-85.2
Cc1ccc(C(=O)Nc2sc(C)c(-c3ccccc3)c2C(N)=O)cc1[N+](=O)[O-],0,0,0,0,0,0
COc1ccc(-c2nn(C)c3sc(C(=O)N4CCN(c5cccc(C)c5C)CC4)cc23)cc1OC,0,0,-,-,0,-
Cc1sc(NC(=O)c2ccco2)c(C(c2ccc(F)cc2)N2CCN(C)CC2)c1C (centres undefined),0,0[11.3 µM],0,0,0,-71
COc1cccc(-c2nnc3n2N=C(C(C)(C)C)CS3)c1,0,?,0,0,0,-93
Cc1ccc(-c2nc(N)nc(N)n2)c(C)c1,0,0,0,0,0,0
CC(=O)C1=CCC(c2ccc(F)cc2)N(S(=O)(=O)c2ccc(C)cc2)C1 (centres undefined),0,0,0,-,?,0
C/C(=N\OC(=O)c1c(-c2c(F)cccc2Cl)noc1C)c1nccs1,0,0[2.22 µM],0,0,0,0
CCOC(=O)CCS(=O)(=O)c1ccc(-c2ccc(S(=O)(=O)CCC(=O)OCC)cc2)cc1,0,0,0,0,0,-99
CC(C)C(=O)Nc1cccc(C(=O)OCC(=O)c2ccc(Cl)cc2Cl)c1,31,0,0,0,?,0
O=C(CNC(=S)N(CCCN1CCOCC1)Cc1cccs1)NCc1ccc(Cl)cc1,0,-,0,0,0,0
COc1ccc(/C=C2\Cc3ccccc3C2=O)cc1OC,0,-,0,0,0,0
Cc1ccc(OCC(=O)Nc2ccc3c(c2)nc(CCNC(=O)c2ccco2)n3C)cc1,0,-,-,-,-,-
O=C(Nc1ccn(CCCNCCN2CCOCC2)c(=O)n1)OCc1ccccc1,0,0,0,0,0,0
CCOc1cc(/C=C2\SC(=S)N(NS(=O)(=O)c3ccccc3)C2=O)ccc1O,0,-,0,0,11µM,0

# Screening results: PubChem, National Center for Advancing Translational Sciences (NCATS)
